RE007 growth inh – less growth of the S. pombe RE007 Vpr strain; S. pombe RE007 Vpr strain, BacTiter-Glo ATP luminescence, 24 h; Potency, µM (top dose mostly 92.2 µM), for inactives: at the highest dose activity change, negative = less growth, usual class: inhibitors; 360,000 tested, 0.21% active; active = well fitted falling curve with a large enough effect; inconclusive = small, poorly fitted or top-dose-only effect; inactive = no such curve, though single readings can be large or run the other way; also: potency is read from the fitted curve at half-maximal effect; % is scaled to controls: 0 for no effect and ±100 for the full control effect; nearly all actives have a fitted effect of over 50% in size
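Fission yeast strain RE007, carrying one chromosomally integrated HIV-1 vpr copy, was seeded at OD 0.01 in PMG+AL medium with 23 nL pinned compound. After 24 h at 30 °C and 99% humidity, viability was read by BacTiter-Glo luminescence.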
Tb PYK inh – T. brucei pyruvate kinase inhibition | Q57TT1 | TbPYK enzyme, Kinase-Glo Plus ATP luminescence, 45 min | Potency, µM (highest dose often 76.8 µM), inactives show at the highest dose activity, negative = inhibition, hits mostly inhibitors | 410,000 tested, 0.12% active; also: potency is read from the fitted curve at half-maximal effect; % is scaled to controls: 0 for no effect and ±100 for the full control effect; nearly all actives have a fitted effect of over 50% in size
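TbPYK + substrate in 50 mM TEA pH 7.2, 100 mM KCl, 10 mM MgCl2, 0.05% BSA, 0.01% Tween-20; cpd pinned; ADP 130 uM final; 45 min RT; Kinase-Glo Plus 10 min; luminescence endpoint.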
Cycloheximide cs – counter-screen hit for Shiga toxin inhibitors, cycloheximide; cell reporter, cycloheximide protein synthesis inhibition counterscreen; max response, %; 300,000 tested, 12% active; AID 2314; in the data active = max response mostly above about 13%, no sharp cut-off; inactive = mostly below about 14%; also: read at 38.3 µM for the half of the compounds with a filed dose; 0% is about no effect
Giardia FBPA inh – blocks Giardia fructose-bisphosphate aldolase activity. A8B2U2. purified Giardia FBPA. Potency, µM (series often up to 59.6 µM), for the others: at the top dose activity, negative = inhibition, most hits filed as inhibitors. 290,000 tested, 0.71% active; also: potency is read from the fitted curve at half-maximal effect; % is scaled to controls: 0 for no effect and ±100 for the full control effect; nearly all actives have a fitted effect of over 55% in size
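Giardia FBPA (40 nM reagent) was preincubated 10 min at RT with compound (up to 57.5 uM final), then substrate plus GAPDH/TPI/NAD/arsenate coupling system with diaphorase/resazurin was added; resorufin fluorescence (525/598 nm) was read after 20 min.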
Shiga inhibitor – Shiga toxin inhibition; Vero cells, Shiga toxin protein synthesis inhibition reporter; inhibition, % at 38.7 µM; 290,000 tested, 9.2% active; in the data active = inhibition mostly above about 28%, no sharp cut-off; inactive = mostly below about 43%; also: 0% is about no effect
LmPK inh – inhibitors of Leishmania mexicana pyruvate kinase. 290,000 tested, 0.37% active. Q27686. Potency, µM (series often up to 57.5 µM), for inactives: at the top dose activity change, negative = inhibition, hits mostly inhibitors. purified LmPK, Kinase-Glo ATP luminescence, 1 h; also: potency is read from the fitted curve at half-maximal effect; % is scaled to controls: 0 for no effect and ±100 for the full control effect
Target sequence (Q27686 whole entry, looked up): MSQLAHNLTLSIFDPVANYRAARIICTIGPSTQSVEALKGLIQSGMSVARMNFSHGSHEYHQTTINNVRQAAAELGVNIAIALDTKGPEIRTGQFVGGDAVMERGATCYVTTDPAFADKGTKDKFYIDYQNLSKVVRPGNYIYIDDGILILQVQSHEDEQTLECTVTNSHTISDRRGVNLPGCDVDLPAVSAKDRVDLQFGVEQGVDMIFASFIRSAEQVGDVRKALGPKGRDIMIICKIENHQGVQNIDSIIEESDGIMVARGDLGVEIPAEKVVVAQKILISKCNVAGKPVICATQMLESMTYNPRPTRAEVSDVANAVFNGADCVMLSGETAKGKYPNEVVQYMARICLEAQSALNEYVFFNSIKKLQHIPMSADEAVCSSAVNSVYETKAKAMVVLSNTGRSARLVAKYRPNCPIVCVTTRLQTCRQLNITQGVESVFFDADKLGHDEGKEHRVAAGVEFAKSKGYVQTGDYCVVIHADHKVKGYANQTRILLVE
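In 50 mM imidazole pH 7.2 with 7 mM MgCl2, LmPK (0.1 nM) turned over PEP (0.5 mM) and ADP (0.1 mM) for 1 h at room temperature. Luciferase read-out of ATP.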
* hit, by the source's call; ? = inconclusive; . = no result shown; [ ] = dose if it differs, or a comment. This excerpt belongs to a sample that is enriched for hits. Unless noted, calls follow the shape of the dose curve; as a rule, active = well fitted curve in the direction sought with a large enough effect; inconclusive = small, poorly fitted or top-dose-only effect, or another doubt; inactive = no such curve, though single readings can be large; an effect the other way counts as inactive or inconclusive.

SMILES	RE007 growth inh	Tb PYK inh	Cycloheximide cs	Giardia FBPA inh	Shiga inhibitor	LmPK inh
O=C(CN1C(=O)COc2ccccc21)N1CCOCC1	-13.4%	-1.9%	0.7	.	-4.2	4.5%
Oc1ccc(/C=N/NC(=S)N/N=C/c2ccc(O)cc2)cc1	-10.9%	-20.1%	40.3*	17.0%	61.9*	?
Cc1ccc(N/N=C/c2ccc(N3CCOCC3)cc2)cc1C	21.9%	-3.0%	59.0*	-6.4%	135.7*	3.1%
C=C(C)C1CC=C(C)/C(=N/NC(=S)Nc2ccccc2)C1 (configuration not stated)	5.7%	-10.9%	20.8*	17.6%	27.3	1.2%
Cc1ccc(NC(=O)c2cc3c(=O)n(Cc4cccnc4)ccc3nc2C)cc1F	.	-14.9%	.	.	.	.
CC(C)NC(=O)Nc1cccc(Cl)c1	-0.6%	4.9%	10.8	-0.9%	24.2	-1.9%
CC(c1ccco1)N(C(=O)c1ccccc1F)c1ccccn1 (configuration not stated)	-8.7%	1.0%	9.0	3.4%	20.9	-3.7%
Cc1ccc(-n2c3c(cc(C(=O)Nc4cccc(Cl)c4)c2=O)C(=O)CC(C)(C)C3)cc1	.	3.3%	.	.	.	.
Fc1ccc(C2CC(c3cccs3)=NN2c2ccccc2)cc1 (configuration not stated)	7.3%	-2.7%	5.2	0.3%	19.4	2.1%
Cc1ccc(NC(=O)CCc2ccc(C)o2)cc1	-14.0%	-8.0%	16.4*	10.1%	.	-3.7%
Nc1ccc2oc3ccc(N)cc3c(=O)c2c1	-5.4%	-3.1%	37.8*	?	39.1	-12.3%
Nc1ccc(-c2nc3ccccc3s2)cn1	-14.8%	-7.5%	23.5	8.6%	103.6*	-8.7%
COc1ccc(CNC(=O)Cc2ccc(NC(=O)C3=C(C)OCCS3)cc2)cc1	-4.5%	-2.6%	19.4*	.	56.3*	-9.6%
COc1cccc(OCc2cc(C(=O)NCc3ccccn3)no2)c1	-7.2%	3.7%	61.8*	9.2%	70.3*	4.1%
O=C(c1cccc(F)c1)N1CCC2(CC1)CN(C(c1ccccc1)c1ccccc1)C2	.	6.7%	.	-1.2%	.	.
Cc1cccc(NC(=O)c2cc(-c3ccc4c(c3)OCCO4)on2)c1	.	-8.6%	.	.	.	.
Cn1c(N/N=C/c2cccs2)cc(=O)n(C)c1=O	14.7%	-10.7%	20.9*	?	22.0	-8.7%
COC(=O)c1ccccc1OCCCOc1ccc(C=O)cc1OC	-22.5%	-1.8%	36.9*	-6.7%	86.5*	1.2%
O=C(Nc1ccccc1)c1ccc(NC(=O)C2CC2)cc1	3.5%	-1.9%	31.7*	2.7%	41.8*	0.4%
COc1ccc(-c2nsc(SCC(=O)NCc3ccc4c(c3)OCO4)n2)cc1	19.6%	3.4%	-3.1	-6.8%	-12.3	3.2%
Cc1cccc(N(CC(=O)NC(C)c2ccccc2)S(=O)(=O)c2ccccc2)c1C (configuration not stated)	.	-10.3%	.	.	.	.
O=C(CC(SCc1ccco1)c1ccc(O)cc1)c1cccs1 (configuration not stated)	-17.3%	-4.5%	37.2*	-2.5%	115.3*	-17.5%
Oc1ccc(-c2cnc3ccccc3n2)cc1	4.8%	-13.1%	.	.	.	.
O=C(c1ccccc1)c1ccc(OC(=O)N2CCOCC2)cc1	6.9%	-2.2%	36.4*	5.2%	42.8	2.1%
COc1ccc(C)cc1NC(=O)C(Sc1nncn1C)c1ccccc1 (configuration not stated)	-2.6%	-2.7%	-2.4	4.5%	-2.6	0.1%
SMILES	RE007 growth inh	Tb PYK inh	Cycloheximide cs	Giardia FBPA inh	Shiga inhibitor	LmPK inh
Cc1ccc(NC(=O)CCc2c(C)nn(-c3ccc(N4CCOCC4)nn3)c2C)cc1	16.0%	-3.3%	22.6*	17.3%	6.8	1.0%
O=C(N/N=C/c1ccc([N+](=O)[O-])cc1)c1cnccn1	-5.2%	-4.9%	7.1	0.1%	-4.9	4.0%
COc1cccc(OCc2cc(C(=O)N(C)C3CCOCC3)no2)c1	-16.9%	10.6%	4.5	.	19.5	-4.4%
O=C(CSc1nc(-c2ccccc2)cs1)Nc1nccs1	21.0%	2.4%	8.4	3.1%	18.7	-0.5%
COc1ccc(NC(=O)CN2CCCCC2)c([N+](=O)[O-])c1	-2.2%	5.8%	30.4*	8.4%	55.7*	1.7%
OCCN(/C=N/c1nc(-c2ccc(Br)cc2)cs1)CCO	-2.8%	27.7%	30.1*	-3.0%	63.5*	2.5%
O=C(COc1ccc(Cl)cc1)NCCSCc1ccccc1Cl	-12.3%	-2.5%	-1.5	-5.0%	-8.8	1.4%
Cc1ccc(NC(=O)Cc2cccs2)cc1Cl	2.5%	1.0%	38.4*	-9.9%	49.7*	-5.8%
Cc1ccc(-c2noc(CN(C3CCCCC3)S(=O)(=O)c3ccc(C)cc3)n2)cc1	.	0.6%	.	.	.	.
CCOc1ccc(OCc2ccc(C(=O)O)o2)cc1	18.3%	3.4%	32.9*	2.6%	60.4*	2.4%
CC(=O)Nc1ccc(/C=N/OCC(=O)Nc2ccc(C)cc2)cc1	2.5%	4.3%	22.8*	2.7%	15.2*	1.2%
CC#CCN1c2ccccc2[C@]23C[C@@H](C(=O)OC)N(S(=O)(=O)c4ccc(Br)cc4)C2=NC(C(=O)OC)=C(C(=O)OC)[C@H]13	.	.	.	-1.1%[12.9 µM]	.	-3.8%[11.5 µM]
Cc1cc(C(=O)COC(=O)c2ccc(O)cc2)c(C)n1-c1ccccc1F	2.1%	-3.2%	41.6*	7.7%	107.3*	3.6%
COc1ccc(C2CC(=O)c3cc(-c4nc(-c5cccc([N+](=O)[O-])c5)cs4)c(=O)n(-c4ccccc4C)c3C2)cc1 (configuration not stated)	.	3.0%	.	.	.	.
COc1ccc(/C=C/C(=O)NC(=S)Nc2ccccn2)cc1	3.5%	-1.5%	46.8*	6.8%	89.7*	0.0%
Cc1cc(C)nc(/N=C(\N)Nc2ccc(OCc3ccccc3)cc2)n1	5.3%	0.9%	-1.2	1.9%	-1.1	0.8%
O=C(CCCCl)NC(=S)Nc1ccc(N2CCOCC2)cc1	-29.1%	-11.7%	33.8*	0.1%	95.9*	1.5%
CC(=O)NCCOc1ccc2oc3ccccc3c2c1	-13.7%	-1.1%	31.3*	-9.5%	71.3*	-0.4%
Cc1ccccc1C(=O)NCCOc1ccccc1Cl	?	0.4%	36.2*	-0.5%	.	-2.3%
Cc1cc(C)n2ncc(/C(N)=N/OC(=O)Nc3ccccc3)c2n1	-7.1%	8.4%	9.6*	?	16.1	-11.5%
CCC(C)C(NC(=O)OC(C)(C)C)C(=O)NC1COC2CC(n3ccc(=O)[nH]c3=O)OC12 (configuration not stated)	.	.	-5.8	5.0%	8.3	.
CCc1c(C(=O)N/N=C/c2ccc(C)o2)csc1C	7.0%	-6.3%	17.9*	-1.0%	-1.0	-3.9%
Cc1nc(SCc2cccc(Cl)c2)nc2c1CCCC2	.	-6.6%	.	.	.	.
O=C(NC1CC(=O)N(c2ccccc2)C1)c1cc2ccccc2o1 (configuration not stated)	.	-6.1%	.	.	.	.
COc1cc(C(=O)N/N=C(\C)Cn2nc([N+](=O)[O-])cc2C)ccc1O	13.7%	-14.0%	-3.5	-2.4%	-1.8	0.9%

Assay outcomes (PubChem BioAssay)
